Measured potencies and affinities stand elsewhere. Calls of active or inactive are those of the source.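 Rule for the calls: active = fitted half-maximal concentration for loss of cell signal no higher than twice the top valid tested concentration; inconclusive = flat curve at 30 to 70% inhibition, or poor fit; inactive = flat within 30%, signal rise, or potency above limit.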
Assay: cytotoxicity toward MDA-MB-231 breast cancer cells – cell-based, CellTiter-Glo luminescence, cherry-pick, cytotoxicity control for RAD54 inhibitor project, dose response (AID 651692);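 note: more negative values mean stronger loss of viable cell signal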

| Compound | outcome |
| --- | --- |
| CN(C)CCCNc1nc(-c2ccc(Cl)cc2)nc2ccccc12 | inactive |
| CN(C)CCNC(=O)c1c(NC(=O)c2ccccc2)sc2c1CCCC2 | inactive |
| CCOC(=O)c1cc(-c2ccncc2)nc2c1c(C)nn2-c1ccccn1 | inactive |
| COc1cc2sc3cc(NCC[C@@H]4CCCN4C)ccc3c(=O)c2cc1OC | inactive |
| CCN(CC)CCCNc1nc(-c2ccccc2)nc2ccccc12 | inactive |
| CCOC(=O)c1cnc2c(C)cc(C)cc2c1NCCCN1CCOCC1 | inactive |
| CCN(CC)CCCNC(=O)c1ccc2c3n(nc2c1)-c1ccc(Cl)cc1CO3 | inactive |
| Cc1c(Cl)ccc(S(=O)(=O)NCCCn2ccnc2)c1Cl | inactive |
| COc1cccc(-c2cc3nc(NCCCN(C)C)n(C)c(=O)c3s2)c1 | inactive |
| CN(C)CCCNc1c2c(nc3ccccc13)CCC2 | inactive |
| Cc1ccc(S(=O)(=O)CCSc2ccc(C(F)(F)F)cn2)cc1 | inactive |
| COc1ccc2oc3cc(NCCN(C)C)ccc3c(=O)c2c1 | inactive |
| CCN1CCN(c2cc(C)c3cc(NC(=S)N4CCC5(CC4)OCCO5)ccc3n2)CC1 | inactive |
| O=C(Nc1ccccc1)c1cc(S(=O)(=O)N2CCOCC2)cs1 | inactive |
| CC1CCCN(CCCNC(=O)c2cc3c(Cl)nc4ccccc4c3s2)C1 (stereo not given) | inactive |
| Cc1ccc2nc3c(c(Nc4ccc(O)cc4)c2c1)CCC3 | inactive |
| Cc1cccc(Cn2c(Sc3nc(C)cs3)nc3c2c(=O)[nH]c(=O)n3C)c1 | inactive |
| NCCN1CCN(CCN)CC1 | inactive |
| CC1CCN(CCCNC(=O)c2cc3c(Cl)nc4ccccc4c3s2)CC1 | inactive |
| COc1cc(OC)c2nc(C)c3c(c2c1)N(c1ccc(O)cc1)CC3 | inactive |
| Cn1c(C(=O)NCCN2CCCCCC2)cc2c(=O)n(C)c3ccccc3c21 | inactive |
| Oc1ccccc1-c1nc(NCCN2CCOCC2)c2ccccc2n1 | inactive |
| CCCN(CCC)CCCNC(=S)Nc1ccc2nc(N3CCN(C)CC3)cc(C)c2c1 | inactive |
| Cc1cc(C)c2c(N)c3ccccc3nc2n1 | inactive |
| c1cncc(Nc2c3ccccc3nc3ccccc23)c1 | inactive |

| Compound | outcome |
| --- | --- |
| COc1ccc(-c2cc(NC=O)c3ncc(-c4cccc(C(=O)NCCN(C)C)c4)n3c2)cn1 | inactive |
| CCc1nc(Nc2ccncc2)c2oc3ccccc3c2n1 | inactive |
| NNC(=O)c1oc2nc(-c3cccs3)cc(-c3ccco3)c2c1N | inactive |
| CCOC(=O)c1cnc2c(CC)cccc2c1NCCCN1CCOCC1 | inactive |
| CCN(CC)CCCNC(=O)c1cc2c(=O)[nH]c3ccc(C)cc3c2s1 | inactive |
| CN1CCN(c2nc(-c3cccnc3)nc3ccccc23)CC1 | inactive |
| CCN1CCN(c2cc(C)c3cc(NC(=S)N4CC(C)CC(C)C4)ccc3n2)CC1 (stereo not given) | inactive |
| CCN(CC)CCNc1cccc2sc3ccccc3c(=O)c12 | inactive |
| CCN(CC)CCOc1c(Br)ccc2c1sc1nc3n(c(=O)c12)CCC3 | inactive |
| CC(=O)Nc1cc(-c2cccc(C(=O)NCCN(C)C)c2)cn2c(-c3ccc(S(C)(=O)=O)cc3)cnc12 | inactive |
| COc1ccc(-c2cc3nc(NCCCN(C)C)n(C)c(=O)c3s2)cc1OC | inactive |
| CCOC(=O)c1cnc2ccc(C)cc2c1NCCN1CCOCC1 | inactive |
| Oc1ccc(CCNc2c3ccccc3nc3ccccc23)cc1O | inactive |
| CCOC(=O)c1c(C)n(C)c2ccc(OCC(O)CN3CCN(C)CC3)cc12 (stereo not given) | inactive |
| Cc1cccn2c(=O)c3cc(C#N)c(=O)n(CCCN4CCOCC4)c3nc12 | inactive |
| Cc1cccc(-c2cc(N3CCCN(C)CC3)n3nccc3n2)c1 | inactive |
| COC(=O)c1c(NC(=O)c2ccc([N+](=O)[O-])o2)sc2c1CCN(C(C)C)C2 | inactive |
| CCN(CC)CCCNc1nc2cc(OC)c(OC)cc2c2nc(-c3ccccc3)nn12 | inactive |
| CCCCN(C)CCNC(=S)Nc1ccc2nc(N3CCN(CC)CC3)cc(C)c2c1 | inactive |
| COc1ccc(C(=O)Nc2ccc3nc(N4CCN(C)CC4)cc(C)c3c2)c(OC)c1 | inactive |
| CCOC(=O)c1c(NC(=O)c2ccc(S(=O)(=O)N3CCOCC3)cc2)sc2c1CCN(C(C)C)C2 | inactive |
| CN1CCN(c2nc(-c3cccs3)nc3ccccc23)CC1 | inactive |
| CCCCN(C)CCNC(=O)c1cc2c(-c3cccc(OC)c3)nn(C)c2s1 | inactive |
| Cc1cc2ccc3ccccc3c2cc1CN(C)C | inactive |
| CN(C)CCCN(C(=O)CCOc1ccccc1)c1nc2ccc(F)cc2s1 | inactive |

Source: PubChem BioAssay AID651692 (Broad Institute, 2012)
